Assay results reported in PubChem BioAssay (NCI).
This is part of a sample that, as a whole, favours compounds with a hit. Of some 79,000 tested, about 15% had one in any assay. Rule as the data show it: active = growth inhibition above about 70%; inactive = the rest.

How the values were obtained:
[1] = NCI Yeast Anticancer Drug Screen. Data for the rad50 strain (AID 155);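 also: 0% = growth of vehicle-only cultures of the same strain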; conditions: S. cerevisiae rad50 strain growth inhibition; at 50.0 µM; hits give high values
In short: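 Genetically altered yeast (DNA repair pathway); compound treatment; growth inhibition vs vehicle ctrl.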

[2] = NCI Yeast Anticancer Drug Screen. Data for the mec2-1 strain (AID 157); conditions: S. cerevisiae mec2-1 strain, at 50.0 µM, hits give high values
In short: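 Test agents were screened against the mec2-1 yeast strain, with defined DNA repair or cell cycle alteration. Growth was scored as inhibition against vehicle-only controls.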

[3] = NCI Yeast Anticancer Drug Screen. Data for the sgs1 mgt1 strain (AID 161);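 also: 0% = growth of cultures given vehicle only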; conditions: S. cerevisiae sgs1 mgt1 strain, at 50.0 µM, hits give high values
In short: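 Genetically altered yeast, compound exposure, growth inhibition relative to vehicle.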

[4] = NCI Yeast Anticancer Drug Screen. Data for the cln2 rad14 strain (AID 165);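 also: 0% = growth equal to vehicle treated cultures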; conditions: S. cerevisiae cln2 rad14 strain, at 50.0 µM, hits give high values
In short: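 Growth of compound-exposed yeast (cln2 rad14 genotype) measured and expressed as inhibition relative to vehicle.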

[5] = NCI Yeast Anticancer Drug Screen. Data for the bub3 strain (AID 167); conditions: S. cerevisiae bub3 mutant strain, at 50.0 µM, hits give high values
In short: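 Yeast carrying a defined mutation is treated with each compound, and growth is compared with that of vehicle-exposed cells to give inhibition.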

[6] = NCI Yeast Anticancer Drug Screen. Data for the mlh1 rad18 strain (AID 175); conditions: S. cerevisiae mlh1 rad18 strain growth inhibition; at 50.0 µM; hits give high values
In short: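 In this whole-cell yeast screen, a strain with altered DNA damage repair is challenged with compound, and its growth is measured against matched vehicle-treated controls.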

Measured: growth inhibition

O=C(O)CC(C(=O)O)c1ccccc1[N+](=O)[O-] (stereo not given)
inactive: [1] -26.9% | [2] -3.8% | [3] -24.2% | [4] -32.5% | [5] -1.1% | [6] -7.8%

c1ccc(CCCOCCCc2ccccc2)cc1
inactive: [1] 24.9% | [2] 14.8% | [3] 9.15% | [4] 7.4% | [5] 51.2% | [6] 22.4%

CCCNC(=O)/C=C/C(=O)NCCC
inactive: [1] 8.55% | [2] -0.8% | [3] -1.55% | [4] -43.2% | [5] -6% | [6] 4.1%

CCOC(=S)Sc1ccc2c(c1)-c1ccc(F)cc1C2=O
inactive: [1] 7% | [2] 6.3% | [3] 2.1% | [4] 10.2% | [5] -3.85% | [6] -1.65%

C[C@H](CCC(=O)NCCS(=O)(=O)O)[C@H]1CC[C@H]2[C@@H]3CC[C@@H]4C[C@H](O)CC[C@]4(C)[C@H]3CC[C@]12C
inactive: [1] 2.9% | [2] -21.1% | [3] 5.65% | [4] -9.3% | [5] -5.55% | [6] 14.8%

CCC(=O)OCC1OC(Oc2ccc(N=Nc3ccccc3)cc2)C(OC(=O)CC)C(OC(=O)CC)C1OC(=O)CC (stereo not given)
inactive: [1] 18.9% | [2] 3.4% | [3] 34% | [4] 1.35% | [5] 12.9% | [6] 28.2%

O=[N+]([O-])c1cccc(-c2cc(-c3cccs3)cc(-c3ccccc3)n2)c1
inactive: [1] 6.7% | [2] 3.95% | [3] -1.95% | [4] -1.4% | [5] 2.85% | [6] 4.95%

O=C(Nc1ccc(Cl)c(Cl)c1)C(=O)Nn1c(=S)[nH]c2ccccc2c1=O
inactive: [1] -4.05% | [2] -16.4% | [3] 2.8% | [4] -1.5% | [5] -0.8% | [6] 0.65%

COc1cc(O)c(C(C)=O)c(O)c1O
inactive: [1] -20.4% | [2] -12.8% | [3] -3.1% | [4] -36.7% | [5] 4.8% | [6] 6.45%

COc1cc2c(cc1OC)C(=O)CC2
inactive: [1] -12.7% | [2] -10.9% | [3] -19.7% | [4] -5.25% | [5] -4.2% | [6] 0.15%

CCCCCCCCCCCCCCCCCC(=O)N/N=C/c1ccccc1OC
inactive: [1] 7.05% | [2] 11.9% | [3] 9.25% | [4] -1.6% | [5] -2.05% | [6] 28.1%

CCc1cccc(C(C)C)c1NC(=O)C(=O)C(C(=O)C(=O)OC)c1nc2ccccc2[nH]c1=O (stereo not given)
inactive: [1] 5.95% | [2] -29.1% | [3] 8.85% | [4] 20.2% | [5] -9.5% | [6] 2.9%

CC1C2CC(C(C3C(=O)C4CC3C(C)(C)C4C)C2=O)C1(C)C (stereo not given)
inactive: [1] -13.1% | [2] -26.1% | [3] -43.2% | [4] -1% | [5] -27.4% | [6] -32.1%

Cn1c(=O)[nH]c(=O)c2[nH]c(=O)c(=O)n(C)c21
inactive: [1] -3.15% | [2] 23.3% | [3] 1.55% | [4] -1.9% | [5] -9.5% | [6] -13.1%

O=S1(=O)C=CC(N/N=C\c2ccc3ccccc3n2)=C1
inactive: [1] 4.8% | [2] -11.1% | [3] -4.45% | [4] -36.8% | [5] 9.7% | [6] -7.25%

C=CCc1cc(OC)c2c(c1)C(O)CC(c1ccccc1)O2 (stereo not given)
inactive: [1] 15.2% | [2] -24.6% | [3] -34.6% | [4] -6.2% | [5] 2.9% | [6] 1.55%

O=C(O)c1cccc(F)n1
inactive: [1] -0.45% | [2] 2.05% | [3] -1.8% | [4] 3.1% | [5] -0.65% | [6] -1.85%

C1CSCCSCCSCCSC1
inactive: [1] -8.05% | [2] -24.4% | [3] -13.7% | [4] -18.3% | [5] 31.9% | [6] -25.4%

CC(=O)Nc1ncc(Br)s1
inactive: [1] 6.75% | [2] 6.05% | [3] -18.4% | [4] -13.8% | [5] -9.4% | [6] 5.3%

COC(=O)C1OC(O[C@H]2CC[C@]3(C)[C@H]4CC=C5[C@@H]6CC(C)(C)CC[C@]6(C(=O)OC)CC[C@@]5(C)[C@]4(C)CC[C@H]3C2(C)C)C(O)C(O)C1O (stereo not given in full)
inactive: [1] 5.45% | [2] -8.4% | [3] 2.05% | [4] 5.85% | [5] 23.6% | [6] 15.1%
